Pf growth 48h: inhibits P. falciparum growth in the first generation, 48 h | P. falciparum luciferase growth in erythrocytes, 48 h | Potency, µM (doses to about 28.7 µM), for inactives: top-dose activity change, negative = inhibition, most hits filed as inhibitors | 310,000 compounds, 5.9% hits; note: potency is the fitted concentration of half-maximal effect; % is set by controls: 0 for no effect and ±100 for the full control effect
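Luciferase-expressing parasites in RBCs, 2% Hct / 0.1% parasitemia final; RPMI 1640 + 0.5% Albumax; 37 C, 5% CO2, one generation; luminescence read-out, lower signal = inhibition.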
Sm TGR block: blocks Schistosoma mansoni thioredoxin glutathione reductase; 360,000 compounds, 3% hits; purified TGR, DTNB reduction, TNB absorbance 405 nm; Potency, µM (series often up to 114 µM), inactives show at the top dose activity change, negative = inhibition, usual class: inhibitors; Q962Y6; note: potency is the fitted concentration of half-maximal effect; % is set by controls: 0 for no effect and ±100 for the full control effect; nearly all actives have a fitted effect of over 60% in size
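First, TGR (20 nM dispensed) and NADPH were mixed with compound. Second, a 15 min room-temperature incubation followed. Third, further NADPH and then DTNB were added to start the reaction. Finally, TNB absorbance was monitored kinetically.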
SARS PLP yeast: inhibitors of SARS-CoV papain-like protease in yeast; S. cerevisiae expressing SARS-CoV PLpro, growth rescue; Potency, µM (doses to about 32.9 µM), inactives show top-dose activity, positive = growth rescue, actives largely listed as activators; 330,000 compounds, 0.19% hits; AID 485353; calls by dose curve; note: potency is the fitted concentration of half-maximal effect; 0% is about no effect; nearly all actives have a fitted effect of over 55% in size
Pf growth 96h: inhibits malaria parasite growth, 96 h. P. falciparum luciferase reporter growth, 96 h. Potency, µM (series often up to 28.7 µM), without a hit: at the highest dose activity change, negative = inhibition, actives largely listed as inhibitors. 320,000 compounds, 6.9% hits; note: potency is the fitted concentration of half-maximal effect; % is set by controls: 0 for no effect and ±100 for the full control effect
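Infected RBCs, 2% Hct / 0.05% parasitemia final; luciferase-reporter P. falciparum; cpd 96 h, 37 C, 5% CO2; luciferase detection reagent; luminescence.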
HCMV inh: human cytomegalovirus inhibition | AID 1259415 | HFF cells, HCMV-luciferase reporter, 72 h; stronger effect = lower value | 410,000 compounds, 4.5% hits | activity change, negative = inhibition, % at 57.5 µM; in the data active = activity change below about -60%; inconclusive = no clear call, values can overlap the other calls; inactive = above about -39%; note: % is set by controls: 0 for no effect and ±100 for the full control effect
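Luciferase read-out from HCMV-luciferase-infected HFFs (MOI 1 PFU/cell) 72 h post infection at 37C; compounds added after 16 h cell attachment; activity normalized between buffer-only basal and Salinomycin (10uM) inhibitor controls.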
HCV inh: inhibitors of hepatitis C virus infection; Huh7.5.1 HCVcc-Cre infection, luciferase reporter, 44 h; Potency, µM (doses to about 41.8 µM), inactives show top-dose activity change, negative = inhibition, actives largely listed as inhibitors; 340,000 compounds, 3.4% hits; AID 651820; note: potency is the fitted concentration of half-maximal effect; % is set by controls: 0 for no effect and ±100 for the full control effect
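Whole-lifecycle infectious HCVcc-Cre system; cells 1,000/well, compound then virus (~0.5 moi) added 4 h after plating, 44 h culture. Luciferase read 15 sec following 15 min substrate incubation, room temp.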
* marks the source's active call; other numbers are inactive results; ? = inconclusive; . = no result given; [ ] = another dose, or the depositor's remark. The list is not random: actives were taken first. Their share in the collection is about 15%. Unless noted, calls come from the whole dose curve; as a rule, active = well fitted curve in the direction sought with a large enough effect; inconclusive = small, poorly fitted or top-dose-only effect, or another doubt; inactive = no such curve, though single readings can be large; an effect the other way counts as inactive or inconclusive.

SMILES	Pf growth 48h	Sm TGR block	SARS PLP yeast	Pf growth 96h	HCMV inh	HCV inh
O=C(CCCN1C(=O)/C(=C/c2ccccc2)SC1=S)Nc1cccc(O)c1	?	-16%	-3%	-29%	-97*	?
COc1cc(OC)cc(C(=O)N[C@H](C(=O)NC2=NCCS2)C(C)C)c1	.	.	2%	.	-4	?
O=C(OC1C2C=CC1C1C(=O)NC21)c1ccccc1 (stereo not given)	.	.	.	.	-8	.
Cc1csc(NC(=O)c2ccco2)n1	11%	21%	1%	-10%	-84*	1%
Cc1ccc(S(=O)(=O)NCC(=O)NCC(=O)N(C)Cc2ccc3ccccc3c2)cc1C	-23%	-9%	16%	-15%	-23	10µM*
CCN(C(=O)CSc1nc2ccccc2n1CC(=O)NCc1ccc(OC)cc1)c1ccccc1	.	0%	.	.	-19	.
COc1ccccc1NS(=O)(=O)c1cc(C(=O)NCCN2CCOCC2)ccc1Cl	8%	0%	-2%	10µM*	2	8%
O=c1cnnc(Nc2ccc(F)cc2)[nH]1	4%	-5%	3%	-41%	?	15%
COc1ccc(OC)c(S(=O)(=O)NC2CC(=O)N(c3ccc(C)c(C)c3)C2)c1 (stereo not given)	?	2%	-2%	?	-2	-9%[8.37 µM]
O=C(CC[C@H]1O[C@@H](n2ccc(=O)[nH]c2=O)[C@H](O)[C@@H]1O)NCCCc1ccccc1	.	.	.	.	36	.
COc1ccc(C(=O)NCc2cc(C)nc3ccccc23)cc1OC	12%	-4%	-2%	10%	-14	?
CCc1noc(C)c1C(=O)N1CCC(CCC(=O)Nc2cccc(C)c2)CC1	-21%	-12%	-3%	-23%	19	?
CC(=O)c1c(C)[nH]c(C(=O)NCc2ccc(Cl)cc2)c1C	.	.	.	.	5	.
COC(=O)c1cccc(-c2ccc(C(c3c(C)[nH][nH]c3=O)c3c(C)[nH][nH]c3=O)o2)c1	-5%	14µM*	2%	-26%	-13	-8%
COc1ccc(-c2noc(CN3CCCC(OCc4ccccn4)C3)n2)cc1 (stereo not given)	?	35µM*	-1%	?	0	?
O=C(N/N=C/c1ccc(Cl)cc1)c1sccc1OCc1ccc(F)cc1	?	7%	2%	9.3µM*	-16	?
CC(C)CNc1ncnc2c1ncn2[C@H]1CN(Cc2ccncc2)C[C@@H](CO)O1	.	.	.	.	-35	.
CC(C)c1ccc(NC(=O)Cn2cc(S(=O)(=O)Cc3cccc(Cl)c3)c3ccccc32)cc1	.	2%	.	.	?	.
C/C(=N\NC(=O)c1cccc(Br)c1)c1ccccn1	0.74µM*	0%	?	-6%	-103*	?
Cc1ccccc1NC(=O)c1ccc(CN2CCc3ccccc3C2)cc1	-24%	0%	1%	-27%	?	?
CCn1c(-c2cc(-c3cc(OC)ccc3OC)nc3ccccc23)n[nH]c1=S	.	-6%	5%	0.37µM*	16	-26%
CN(C)c1nc(OCCNC(=O)COc2ccc(Cl)cc2Cl)nc(N2CCCCC2)n1	?	13%	7%	2.6µM*	2	?
Cc1ccc(C)c(OCCCn2c(-c3ccc(Cl)cc3)nc3ccccc3c2=O)c1	.	8%	.	.	34	.
Cn1nc(C(=O)Nc2ccccc2N2CCCC2)c2ccccc2c1=O	?	-2%	-1%	84%	-40	11µM*
COc1cccc(CN(C)C(=O)C(CCSC)NS(=O)(=O)c2ccc3c(c2)OCCO3)c1OC (stereo not given)	12µM*	9%	-2%	?	-20	?
SMILES	Pf growth 48h	Sm TGR block	SARS PLP yeast	Pf growth 96h	HCMV inh	HCV inh
O=C(O)c1cc(S(=O)(=O)N2CC3CC3C2C(=O)O)c(Cl)cc1Cl (stereo not given)	-11%	-13%	2%	31%	85	11%
CCC[C@H]1[C@@H](NS(=O)(=O)c2cc(Cl)cc(Cl)c2)CC[C@@]23CCCN2C(=O)CCC[C@@H]13	.	.	.	.	2	.
CCOC(=O)C1(C)CCCN(C(=O)c2c(F)cccc2F)C1 (stereo not given)	.	.	.	.	-6	.
Cc1noc(NS(=O)(=O)c2ccc(NC(=O)CC(C)C)cc2)c1C	26%	-6%	-9%	21%	20	2%
CCOC(=O)c1c(C)n(C)c2ccc(OC)c(NC(=O)CN3CCC(C(=O)OCC)CC3)c12	?	6%	-1%	3.3µM*	-13	-18%
CCCn1nnnc1NC(=O)CSc1ccc(Cl)cc1	0%	1%	-6%	22%	-9	?
COc1ccc(N2CCN(C(CNS(=O)(=O)c3c(C)cc(C)cc3C)c3ccco3)CC2)cc1 (stereo not given)	.	-6%	.	.	?	.
COc1ccccc1Cn1c(=S)[nH]c2ccccc2c1=O	12%	5%	1%	18%	16	-19%
COc1ccc(CCNC(=S)Nc2ccc(S(=O)(=O)Nc3ncccn3)cc2)cc1OC	-4%	-21%	2%	-14%	6	8%
CCCCCC(O)(CCN1CCCCC1)c1ccc(OCC)cc1 (stereo not given)	?	1µM*	2%	?	4	?
Cc1cccn2c(=O)c3c(nc12)N1CCc2ccccc2C1C1(C3)C(=O)NC(=O)N(C)C1=O (stereo not given)	13µM*	-35%	-6%	.	-37	16%
C/C(=N\NC(=O)C(c1ccccc1)c1ccccc1)c1ccc(O)cc1	?	-14%	-2%	?	22	-15%
CC(=O)c1cc2c(cc1NC(=O)C1CC1)OCO2	19%	3%	?	10%	10	11µM*
COc1ccc(S(=O)(=O)N2CCN(CCCOc3ccc(F)cc3)CC2)cc1OC	?	3%	14%	4.7µM*	?	11µM*
CC(C)(CO)NCc1cccc(OCc2ccc(Cl)cc2)c1	-24%	2%	-8%	?	?	?
O=C(Nc1nnc(SCc2ccc(F)cc2)s1)C1Cc2ccccc2CN1C(=O)c1ccco1 (stereo not given)	-21%	-34%	-1%	-8%	15	?

High-throughput results (PubChem BioAssay)
